Assay [1] addresses Glucocorticoid receptor (Homo sapiens) (UniProt P04150). The experiment in a line: ATG_GR_TRANS: Attagene TRANS-FACTORIAL HepG2 Assay for human Glucocorticoid Receptor (GR) (AID 2282978; active = hit-call score of the fitted dose curve at least 0.9, where 1 is the maximum;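 also: activators score as hits since higher reporter transcript over DMSO is fitted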). The conditions noted are these: HepG2 Attagene TRANS GR reporter, mRNA transcription. The method in brief:
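Transiently transfected HepG2 cells express chimeric NR-GAL4 proteins acting on GAL4-UAS reporter units. Compounds are applied for 24 h. mRNA induction over DMSO is measured by capillary electrophoresis.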

Assay [2] concerns the target Bile acid receptor (Homo sapiens) (UniProt Q96RI1). The experiment in a line: ATG_FXR_TRANS: Attagene TRANS-FACTORIAL HepG2 Assay for Farnesoid X Receptor (FXR) (AID 2282979; active = hit-call score of the fitted dose curve at least 0.9, where 1 is the maximum;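 also: hits raise reporter mRNA above DMSO so AC50 marks FXR activation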). The conditions noted are these: HepG2 Attagene TRANS FXR-GAL4 reporter transcription. The method in brief:
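HepG2 cells transiently transfected with reporter constructs in which a chimeric FXR-GAL4 protein drives a GAL4-UAS reporter; 24 h compound exposure. Reporter mRNA measured by RT-PCR, FAM labelling, HpaI digestion and capillary electrophoresis; gain-of-signal versus DMSO.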

The target in assay [3] is Oxysterols receptor LXR-alpha (Homo sapiens) (UniProt Q13133). The experiment in a line: ATG_LXRa_TRANS: Attagene TRANS-FACTORIAL HepG2 Assay for human Liver X Receptor alpha (LXRa) (AID 2282980; active = hit-call score of the fitted dose curve at least 0.9, where 1 is the maximum). The conditions noted are these: HepG2 Attagene TRANS reporter, LXRa transactivation. The method in brief: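 HepG2 cells were transiently transfected with multiplexed reporter units driven by chimeric LXRa–GAL4 fusion proteins, then dosed for 24 h. Reporter mRNA was quantified by RT-PCR, fluorescent labelling and capillary electrophoresis; gain of signal fitted against DMSO baseline.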

Assay [4] concerns the target Oxysterols receptor LXR-beta (Homo sapiens) (UniProt P55055). The experiment in a line: ATG_LXRb_TRANS: Attagene TRANS-FACTORIAL HepG2 Assay for human Liver X Receptor beta (LXRb) (AID 2282981; active = hit-call score of the fitted dose curve at least 0.9, where 1 is the maximum). The conditions noted are these: HepG2 Attagene TRANS GAL4-LXRb reporter, mRNA. The method in brief: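 Cells: HepG2, transiently transfected with GAL4-UAS reporter units plus LXRb-Gal4 fusion. Treatment: 24 h. Detection: reporter mRNA by RT-PCR, 6-FAM labelling, HpaI digestion, capillary electrophoresis.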

Assay [5] deals with Hepatocyte nuclear factor 4-alpha (Homo sapiens) (UniProt P41235). Put plainly: ATG_HNF4a_TRANS: Attagene TRANS-FACTORIAL HepG2 Assay for human Hepatocyte Nuclear Factor 4 alpha (HNF4a) (AID 2282982; active = hit-call score of the fitted dose curve at least 0.9, where 1 is the maximum). The conditions noted are these: HepG2 HNF4a transactivation reporter, mRNA readout. Put shortly: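 Transfected HepG2 reporter cells are dosed for 24 h; reporter RNA is reverse-transcribed, amplified, fluorescently labelled and HpaI-digested before CE sizing. Positive-direction fit against DMSO.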

Assay [6] can be described thus: ATG_M_06_TRANS: Attagene TRANS-FACTORIAL HepG2 Assay for M06 Transcription Factor (Internal Marker) (AID 2282983; active = hit-call score of the fitted dose curve at least 0.9, where 1 is the maximum;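 also: reporter transcript level by RT-PCR then capillary electrophoresis fluorescence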). The conditions noted are these: HepG2 Attagene TRANS M06 internal marker reporter. Put shortly:
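HepG2 cells transiently transfected with multiplexed GAL4-UAS reporter transcription units; after 24 h compound exposure, reporter mRNA measured by RT-PCR, FAM-labelled primer extension, HpaI digestion and capillary electrophoresis. Gain-of-signal fitted versus DMSO baseline; background control readout.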

Assay [7] has as its target Nuclear receptor subfamily 4 group A member 2 (Homo sapiens) (UniProt P43354). The experiment in a line: ATG_NURR1_TRANS: Attagene TRANS-FACTORIAL HepG2 Assay for human Nuclear Receptor Related Protein 1 (NURR1) (AID 2282985; active = hit-call score of the fitted dose curve at least 0.9, where 1 is the maximum). The conditions noted are these: HepG2 Attagene TRANS reporter, mRNA readout. Put shortly:
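Cells: HepG2, transiently transfected. Exposure: 24 h. Detection: fluorescence of labelled RT-PCR products separated by capillary electrophoresis; upward fit versus DMSO.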

Assay [8] has as its target Transcriptional activator Myb (Homo sapiens) (UniProt P10242). The experiment in a line: ATG_Myb_CIS: Attagene CIS-FACTORIAL HepG2 Assay for human Myeloblastosis (Myb) Proto-Oncogene Transcription Factor (AID 2282986). The conditions noted are these: HepG2 Attagene CIS-FACTORIAL Myb reporter transcription; actives raise or lower the signal. The method in brief: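 Using HepG2 liver cells bearing transiently transfected cis-promoter reporter constructs, the assay measures induction or loss of reporter mRNA after 24 hours of dosing. Detection used fluorescently labeled RT-PCR products separated by capillary electrophoresis.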

Assay [9] has as its target Nuclear respiratory factor 1 (Homo sapiens) (UniProt Q16656). The experiment in a line: ATG_NRF1_CIS: Attagene CIS-FACTORIAL HepG2 Assay for human Nuclear Respiratory Factor 1 (NRF1) Orphan Gene (AID 2282987). The conditions noted are these: HepG2 NRF1 cis-element reporter, Attagene multiplex; actives raise or lower the signal. The method in brief: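 Reporter mRNA induction or loss in HepG2 cells after 24 h dosing; cis-regulated reporter constructs report endogenous transcription-factor activity. Quantified by RT-PCR/capillary electrophoresis fluorescence, DMSO-referenced.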

A short description of assay [10]: ATG_NFI_CIS: Attagene CIS-FACTORIAL HepG2 Assay for human Nuclear Factor I (NFI) (AID 2282989). The conditions noted are these: HepG2 cis-regulatory reporter, NFI response element transcription; actives raise or lower the signal. Put shortly:
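Transfected HepG2 liver cells, exposed 24 h, supplied total RNA for oligo(dT) reverse transcription and reporter-specific PCR. Labelled, HpaI-cut fragments were sized by capillary electrophoresis; DMSO set the baseline for bidirectional fitting.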

Assay [11] deals with Myc proto-oncogene protein (Homo sapiens) (UniProt P01106). Put plainly: ATG_Myc_CIS: Attagene CIS-FACTORIAL HepG2 Assay for human Myelocytomatosis (Myc) Proto-Oncogene Transcription Factor (AID 2282990). The conditions noted are these: HepG2, Attagene cis-reporter transcription factor activity; actives raise or lower the signal. Put shortly: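 HepG2, transient MRTU transfection (cis promoters, endogenous TFs); 24 h dosing; TriZol RNA → oligo(dT) RT → PCR → 6-FAM primer extension → HpaI cut → CE. Bidirectional fit vs DMSO.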

A short description of assay [12]: ATG_NRF2_ARE_CIS: Attagene CIS-FACTORIAL HepG2 Assay for human Nuclear Factor Erythroid 2 Related Factor 2 (NFR2) response to Antioxidant Response Elements (ARE) (AID 2282992).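 As to AC50: reporter mRNA level measured by RT-PCR and capillary electrophoresis fluorescence.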 The conditions noted are these: HepG2 Attagene ARE/NRF2 reporter, transcription factor activity; actives raise or lower the signal. The method in brief: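 Multiplexed reporter mRNA profiling in HepG2 after a 24 h chemical exposure. Curves fitted in both directions relative to DMSO negative control.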

The nature of assay [13]: ATG_Oct_MLP_CIS: Attagene CIS-FACTORIAL HepG2 Assay for human Octamer-Binding Transcription Factor (Oct) (AID 2282993). The conditions noted are these: HepG2 Attagene cis-factorial Oct reporter, mRNA; actives raise or lower the signal. Put shortly: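 Using HepG2 cells bearing transfected cis-reporter constructs, mRNA induction was read after 24 h by fluorescent RT-PCR and capillary electrophoresis, with DMSO defining baseline for gain- or loss-of-signal fits.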

A short description of assay [14]: BSK_3C_TissueFactor: BioMAP Diversity Plus: 3C Assay for Tissue Factor Biomarker Activity (AID 2282997). The conditions noted are these: BioMAP 3C HUVEC, tissue factor biomarker readout; actives raise or lower the signal. The method in brief: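 Primary human umbilical vein endothelial cells in the 3C system were exposed to test chemical for 24 h, then Tissue Factor measured by ELISA. Activity was fitted bidirectionally against DMSO as negative control and baseline.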

Assay [15] in a line: BSK_3C_uPAR: BioMAP Diversity Plus: 3C Assay for Urokinase-type plasminogen activator receptor (uPAR) Biomarker Activity (AID 2282998). The conditions noted are these: BioMAP 3C HUVEC, uPAR biomarker ELISA; actives raise or lower the signal. Put shortly: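 In this endothelial cell-based assay, human umbilical vein primary cells were treated with chemicals and harvested at 24 h. uPAR was quantified using ELISA, with gains or losses fitted relative to DMSO controls.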

Assay [16] is described as follows: ATG_M_32_TRANS: Attagene TRANS-FACTORIAL HepG2 Assay for M32 Transcription Factor (Internal Marker) (AID 2282984; active = hit-call score of the fitted dose curve at least 0.9, where 1 is the maximum). The conditions noted are these: HepG2 Attagene TRANS M32 internal marker reporter. The method in brief:
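Using transiently transfected HepG2 cells exposed to test chemicals for 24 h, reporter transcripts are converted to labelled cDNA fragments and quantified by capillary electrophoresis. DMSO defines the activity baseline.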

Assay [17] addresses Cellular tumor antigen p53 (Homo sapiens) (UniProt P04637). The experiment in a line: ATG_p53_CIS: Attagene CIS-FACTORIAL HepG2 Assay for human p53 Transcription Factor (AID 2282994). The conditions noted are these: HepG2 p53 cis-element reporter, Attagene mRNA; actives raise or lower the signal. The method in brief: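 Multiplexed reporter mRNA assay in human HepG2 liver cells; cis-regulated units report endogenous factor activity. Values come from bidirectional curve fitting against DMSO negative control after 24 h treatment.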

A short description of assay [18]: ATG_GAL4_TRANS: Attagene TRANS-FACTORIAL HepG2 Assay for GAL4 (Internal Marker) (AID 2282976; active = hit-call score of the fitted dose curve at least 0.9, where 1 is the maximum). The conditions noted are these: HepG2 Attagene TRANS GAL4 internal marker reporter. Put shortly: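 HepG2 cells transiently transfected with multiplexed GAL4-UAS reporter constructs were dosed for 24 h. Reporter mRNA was measured by RT-PCR, 6-FAM primer extension, HpaI digestion and capillary electrophoresis, and gain of signal was fitted relative to DMSO.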

A short description of assay [19]: ATG_Hpa5_TRANS: Attagene TRANS-FACTORIAL HepG2 Assay for human GAL4-Hpa5 Hepatocyte Transcription Factor Basal Promoter (AID 2282975; active = hit-call score of the fitted dose curve at least 0.9, where 1 is the maximum;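 also: hits are increases in reporter mRNA over DMSO baseline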). The conditions noted are these: HepG2 Attagene GAL4-Hpa5 transcription reporter. The method in brief: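 Basal-promoter GAL4 background control within the HepG2 trans-factorial panel of transiently transfected reporter units. Reporter mRNA is measured 24 h after dosing by RT-PCR and capillary electrophoresis, fitted for gain of signal versus DMSO.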

Records with an inconclusive call do not appear. Activity calls are given as the source filed them. The calls were made as follows, unless noted: active = hit-call score of the fitted dose curve at least 0.9, where 1 is the maximum; inactive = score below 0.9.

Outcome and AC50 data for nine compounds are collected here from PubChem BioAssay (EPA / NIEHS).

Oxysterols receptor LXR-beta (Homo sapiens), sequence (P55055 whole entry, looked up, the tested form may be a part): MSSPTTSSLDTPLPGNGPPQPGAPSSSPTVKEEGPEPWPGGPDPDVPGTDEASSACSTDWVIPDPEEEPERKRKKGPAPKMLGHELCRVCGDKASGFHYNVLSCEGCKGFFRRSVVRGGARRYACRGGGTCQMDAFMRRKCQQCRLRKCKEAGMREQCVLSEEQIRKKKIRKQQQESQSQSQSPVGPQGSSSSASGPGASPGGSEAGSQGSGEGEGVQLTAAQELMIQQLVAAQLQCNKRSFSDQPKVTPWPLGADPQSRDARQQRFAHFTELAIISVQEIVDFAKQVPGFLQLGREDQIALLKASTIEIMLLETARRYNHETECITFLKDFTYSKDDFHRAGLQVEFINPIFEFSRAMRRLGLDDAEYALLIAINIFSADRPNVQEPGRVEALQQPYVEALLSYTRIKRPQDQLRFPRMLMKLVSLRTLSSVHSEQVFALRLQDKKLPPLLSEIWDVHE
Bile acid receptor (Homo sapiens), sequence (Q96RI1 whole entry, looked up, the tested form may be a part): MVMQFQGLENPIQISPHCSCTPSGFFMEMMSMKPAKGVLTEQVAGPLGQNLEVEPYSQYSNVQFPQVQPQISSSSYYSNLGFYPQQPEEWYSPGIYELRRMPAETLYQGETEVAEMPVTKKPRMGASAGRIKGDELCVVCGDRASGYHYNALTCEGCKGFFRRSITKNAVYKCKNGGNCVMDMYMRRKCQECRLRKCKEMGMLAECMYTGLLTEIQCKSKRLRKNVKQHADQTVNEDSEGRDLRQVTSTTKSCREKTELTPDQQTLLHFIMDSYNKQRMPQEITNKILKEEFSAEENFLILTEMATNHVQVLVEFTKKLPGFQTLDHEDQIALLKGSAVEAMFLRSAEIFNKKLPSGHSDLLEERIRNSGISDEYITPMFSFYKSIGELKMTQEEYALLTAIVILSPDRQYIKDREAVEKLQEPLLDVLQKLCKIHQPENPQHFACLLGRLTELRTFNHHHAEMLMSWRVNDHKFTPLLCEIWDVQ
Glucocorticoid receptor (Homo sapiens), sequence (P04150 whole entry, looked up, the tested form may be a part): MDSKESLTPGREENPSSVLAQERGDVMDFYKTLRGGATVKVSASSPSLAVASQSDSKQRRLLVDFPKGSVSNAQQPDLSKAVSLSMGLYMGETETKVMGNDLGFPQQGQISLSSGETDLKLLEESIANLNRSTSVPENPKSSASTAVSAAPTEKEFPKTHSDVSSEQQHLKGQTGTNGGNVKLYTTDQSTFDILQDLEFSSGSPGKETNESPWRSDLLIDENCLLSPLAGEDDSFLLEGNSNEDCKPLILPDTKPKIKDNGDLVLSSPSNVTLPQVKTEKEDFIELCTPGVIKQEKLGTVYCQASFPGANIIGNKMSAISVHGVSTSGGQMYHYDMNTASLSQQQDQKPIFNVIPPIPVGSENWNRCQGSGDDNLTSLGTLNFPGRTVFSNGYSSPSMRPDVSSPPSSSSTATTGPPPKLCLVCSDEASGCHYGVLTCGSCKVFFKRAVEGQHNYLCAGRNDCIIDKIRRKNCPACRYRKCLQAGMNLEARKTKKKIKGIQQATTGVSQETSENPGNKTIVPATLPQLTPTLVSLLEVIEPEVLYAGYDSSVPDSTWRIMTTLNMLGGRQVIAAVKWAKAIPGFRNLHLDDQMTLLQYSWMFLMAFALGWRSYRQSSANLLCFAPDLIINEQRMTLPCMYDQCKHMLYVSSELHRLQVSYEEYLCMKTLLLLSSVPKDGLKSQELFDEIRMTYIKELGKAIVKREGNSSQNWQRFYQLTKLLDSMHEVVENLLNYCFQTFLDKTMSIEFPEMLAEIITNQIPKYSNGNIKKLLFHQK
Nuclear respiratory factor 1 (Homo sapiens), sequence (Q16656 whole entry, looked up): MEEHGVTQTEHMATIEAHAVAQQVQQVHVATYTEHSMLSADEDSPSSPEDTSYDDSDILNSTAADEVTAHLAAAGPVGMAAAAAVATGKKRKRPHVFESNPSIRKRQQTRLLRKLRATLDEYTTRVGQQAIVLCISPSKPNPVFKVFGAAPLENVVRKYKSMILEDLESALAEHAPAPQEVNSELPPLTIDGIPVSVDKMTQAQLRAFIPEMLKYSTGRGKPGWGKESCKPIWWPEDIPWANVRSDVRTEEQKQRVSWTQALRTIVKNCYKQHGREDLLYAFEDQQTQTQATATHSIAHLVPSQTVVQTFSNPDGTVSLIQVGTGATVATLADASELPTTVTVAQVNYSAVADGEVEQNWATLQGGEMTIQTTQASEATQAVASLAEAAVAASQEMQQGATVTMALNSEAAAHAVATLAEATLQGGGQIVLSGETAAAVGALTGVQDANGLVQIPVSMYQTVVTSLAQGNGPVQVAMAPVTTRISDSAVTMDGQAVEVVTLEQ
Hepatocyte nuclear factor 4-alpha (Homo sapiens), sequence (P41235 whole entry, looked up): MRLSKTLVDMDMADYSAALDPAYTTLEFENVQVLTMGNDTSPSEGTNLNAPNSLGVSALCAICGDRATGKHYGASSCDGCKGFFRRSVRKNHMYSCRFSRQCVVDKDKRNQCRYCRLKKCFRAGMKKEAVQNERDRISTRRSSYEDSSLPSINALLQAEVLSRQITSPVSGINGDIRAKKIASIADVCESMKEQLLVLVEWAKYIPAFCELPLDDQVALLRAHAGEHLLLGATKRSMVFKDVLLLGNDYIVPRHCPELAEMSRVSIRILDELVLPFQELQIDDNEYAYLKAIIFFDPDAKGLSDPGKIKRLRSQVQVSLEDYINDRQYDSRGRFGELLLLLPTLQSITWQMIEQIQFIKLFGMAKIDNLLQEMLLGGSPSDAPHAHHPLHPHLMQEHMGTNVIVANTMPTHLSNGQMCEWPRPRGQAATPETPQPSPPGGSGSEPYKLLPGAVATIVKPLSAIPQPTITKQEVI
Cellular tumor antigen p53 (Homo sapiens), sequence (P04637 whole entry, looked up): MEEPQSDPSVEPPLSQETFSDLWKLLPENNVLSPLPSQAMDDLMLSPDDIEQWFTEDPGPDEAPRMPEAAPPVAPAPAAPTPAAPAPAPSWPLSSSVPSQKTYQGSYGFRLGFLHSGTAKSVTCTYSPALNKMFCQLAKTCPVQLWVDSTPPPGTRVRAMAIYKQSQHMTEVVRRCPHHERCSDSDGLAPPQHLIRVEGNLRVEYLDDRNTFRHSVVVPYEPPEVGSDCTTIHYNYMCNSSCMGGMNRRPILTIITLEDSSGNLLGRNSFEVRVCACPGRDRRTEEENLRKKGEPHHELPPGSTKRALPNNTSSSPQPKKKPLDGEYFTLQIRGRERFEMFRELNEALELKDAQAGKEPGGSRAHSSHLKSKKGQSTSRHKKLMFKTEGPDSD
Oxysterols receptor LXR-alpha (Homo sapiens), sequence (Q13133 whole entry, looked up, the tested form may be a part): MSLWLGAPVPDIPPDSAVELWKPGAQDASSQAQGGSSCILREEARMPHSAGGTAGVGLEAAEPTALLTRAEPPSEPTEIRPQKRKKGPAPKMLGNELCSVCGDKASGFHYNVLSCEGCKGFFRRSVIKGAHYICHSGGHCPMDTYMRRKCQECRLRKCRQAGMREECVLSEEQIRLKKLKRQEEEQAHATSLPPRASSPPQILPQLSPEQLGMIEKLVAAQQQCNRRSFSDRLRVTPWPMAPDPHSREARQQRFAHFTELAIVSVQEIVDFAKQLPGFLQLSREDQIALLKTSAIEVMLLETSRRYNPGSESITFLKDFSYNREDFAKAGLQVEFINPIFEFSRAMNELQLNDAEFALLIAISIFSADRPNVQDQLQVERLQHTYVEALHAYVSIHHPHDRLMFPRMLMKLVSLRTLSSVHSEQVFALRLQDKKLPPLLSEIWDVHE
Myc proto-oncogene protein (Homo sapiens), sequence (P01106 whole entry, looked up): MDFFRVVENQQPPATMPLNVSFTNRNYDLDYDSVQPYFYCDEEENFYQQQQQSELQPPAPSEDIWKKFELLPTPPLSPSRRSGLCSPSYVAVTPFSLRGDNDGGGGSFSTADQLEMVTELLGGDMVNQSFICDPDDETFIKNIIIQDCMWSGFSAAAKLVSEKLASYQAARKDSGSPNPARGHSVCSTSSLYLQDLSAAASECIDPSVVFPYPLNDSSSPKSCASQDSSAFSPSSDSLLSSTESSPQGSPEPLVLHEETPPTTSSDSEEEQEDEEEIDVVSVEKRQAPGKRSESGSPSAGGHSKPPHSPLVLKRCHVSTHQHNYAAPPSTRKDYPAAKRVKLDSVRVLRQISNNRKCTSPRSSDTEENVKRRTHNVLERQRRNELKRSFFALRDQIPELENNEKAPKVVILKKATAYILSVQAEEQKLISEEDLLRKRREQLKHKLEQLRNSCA
Nuclear receptor subfamily 4 group A member 2 (Homo sapiens), sequence (P43354 whole entry, looked up): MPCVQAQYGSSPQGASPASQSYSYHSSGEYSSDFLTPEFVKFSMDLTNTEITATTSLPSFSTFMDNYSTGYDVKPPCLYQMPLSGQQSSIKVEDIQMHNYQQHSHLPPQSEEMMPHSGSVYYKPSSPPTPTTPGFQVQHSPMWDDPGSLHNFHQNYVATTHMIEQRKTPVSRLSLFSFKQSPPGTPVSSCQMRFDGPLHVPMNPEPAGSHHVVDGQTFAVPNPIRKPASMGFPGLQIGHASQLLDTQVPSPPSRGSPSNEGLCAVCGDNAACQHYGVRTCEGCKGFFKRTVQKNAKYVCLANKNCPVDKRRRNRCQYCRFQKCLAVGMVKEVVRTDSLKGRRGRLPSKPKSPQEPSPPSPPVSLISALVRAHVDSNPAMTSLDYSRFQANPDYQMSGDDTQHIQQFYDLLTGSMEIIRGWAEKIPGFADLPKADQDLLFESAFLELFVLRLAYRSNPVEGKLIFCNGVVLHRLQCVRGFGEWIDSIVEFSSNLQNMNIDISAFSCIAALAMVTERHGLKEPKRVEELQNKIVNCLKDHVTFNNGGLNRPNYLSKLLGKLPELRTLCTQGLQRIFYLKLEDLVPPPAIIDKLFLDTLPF

The AC50 is the concentration at which the activity in the assay is half-maximal. In the case of `CC(C)=CC1C(C(=O)OCc2coc(Cc3ccccc3)c2)C1(C)C` (centres undefined), the call in [1], in assay [2], in assay [3], in [4], in assay [5] and in [6] was inactive. Also, the call in [8], in assay [9], in assay [10], in assay [11] and in assay [14] was inactive. The AC50 is 33.9 µM (active) in assay [7], 13.8 µM (active) in assay [12], 6.38 µM (active) in assay [13] and 12 µM (active) in assay [15].
`CCOP(=O)(OCC)Oc1nc(Cl)c(Cl)cc1Cl`: the outcome in [1], in [3], in [4], in [6], in assay [16] and in [7] was inactive. The call in assay [9], in assay [11], in assay [17] and in [14] was inactive. Moreover, the AC50 was 33.4 µM (active) in assay [12], 50 µM (active) in [13] and 20 µM (active) in [15].
With `COC(=O)NC(=S)Nc1ccccc1NC(=S)NC(=O)OC`, the call in assay [1], in assay [3], in assay [4], in [5], in [7] and in assay [9] was inactive. Moreover, the call in assay [10], in assay [11], in assay [17], in [14] and in assay [15] was inactive. For the same compound, the results for the AC50 in assay [12] and in assay [13] were 11.6 µM (active) and 30.8 µM (active), respectively.
As for `COP(=S)(OC)Oc1ccc([N+](=O)[O-])c(C)c1`, the compound was classed as inactive in assay [18], in assay [1], in assay [2], in [3], in [4] and in [5]. Besides, the call in [6], in [16], in assay [7], in assay [9], in assay [11] and in assay [17] was inactive. Further, in assay [14], the result was inactive. Moreover, the AC50 in [12] is 19.1 µM (active); in assay [13] it was 50 µM (active); in assay [15] it was 15.6 µM (active).
For the compound `O=C(Nc1ccccc1-c1ccc(Cl)cc1)c1cccnc1Cl`, the compound was classed as inactive in assay [19], in [1], in [4], in assay [5], in [6] and in assay [16]. Moreover, the result in assay [7], in assay [9], in [10], in assay [11], in assay [17] and in [14] was inactive. Besides, the outcome in assay [15] was inactive. Also, the AC50 in [12] was 8.77 µM (active); in [13] it was 7.03 µM (active).
Turning to `Cc1cc(C)nc(Nc2ccccc2)n1`, the compound was called inactive in assay [1], in [3], in [4], in assay [5], in [6] and in [16]. Also, the result in assay [9], in assay [11], in [17], in assay [14] and in [15] was inactive. For the same compound, the AC50 was 21.6 µM (active) in assay [12] and 12 µM (active) in assay [13].
Take `N#CN=C1SCCN1Cc1ccc(Cl)nc1`: the call in [1], in assay [3], in [4], in [5], in [16] and in [7] was inactive. Besides, the compound was classed as inactive in assay [9], in assay [10], in [11], in assay [13], in assay [17] and in [14]. In addition, in [15], the outcome was inactive. Further, the AC50 in assay [12] is 50 µM (active).
On to `COCc1cnc(C2=NC(C)(C(C)C)C(=O)N2)c(C(=O)O)c1` (centres undefined), for which the compound was classed as inactive in [1], in [2], in [4], in assay [5], in assay [6] and in assay [16]. For the same compound, the outcome in assay [7], in assay [9], in assay [11], in [12], in assay [13] and in assay [14] was inactive. For the same compound, in assay [15], the result was inactive.
As for `O=c1n(Cl)c(=O)n(Cl)c(=O)n1Cl`, the call in [1], in [3], in assay [4], in assay [5], in assay [7] and in assay [9] was inactive. The compound was classed as inactive in assay [11], in assay [12], in assay [13], in [17], in assay [14] and in assay [15].
